Several values for one entry are separate records, joined by “and”; a condition that tells them apart may be missing. Identical values can stand only once. Hit rate of the full screen: of about 650,000 compounds, about 5,900 (0.91%) were called active. This is one part of a sample in which actives are shown more often than they occur. A number with no mark means an inactive call. Rule as the data show it: active = inhibition above about 50%; inactive = the rest.

The test deals with Microphthalmia-associated transcription factor (Homo sapiens) (UniProt O75030). In words: MITF inhibitors, primary screen, biochemical, AlphaScreen, human (AID 1259374).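 Also: 0% = vehicle wells with protein.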 The settings on record: AlphaScreen MITF homodimerization, bead proximity signal; at 2.6 µM; hits give high values.
Microphthalmia-associated transcription factor (Homo sapiens), sequence (O75030 whole entry, looked up): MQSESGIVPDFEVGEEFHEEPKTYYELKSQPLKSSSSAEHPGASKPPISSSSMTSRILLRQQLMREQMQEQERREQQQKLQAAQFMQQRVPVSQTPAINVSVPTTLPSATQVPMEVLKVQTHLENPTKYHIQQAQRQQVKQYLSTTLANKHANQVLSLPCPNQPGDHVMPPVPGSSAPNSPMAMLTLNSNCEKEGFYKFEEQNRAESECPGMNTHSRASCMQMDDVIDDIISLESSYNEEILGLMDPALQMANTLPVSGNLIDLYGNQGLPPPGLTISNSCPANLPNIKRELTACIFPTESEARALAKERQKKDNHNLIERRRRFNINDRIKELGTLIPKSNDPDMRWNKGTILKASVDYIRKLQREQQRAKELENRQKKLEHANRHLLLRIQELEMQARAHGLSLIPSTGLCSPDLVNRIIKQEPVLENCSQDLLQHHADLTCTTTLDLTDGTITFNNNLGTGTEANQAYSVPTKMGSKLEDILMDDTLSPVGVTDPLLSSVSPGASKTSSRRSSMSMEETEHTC
`Cc1ccc(N2C(=O)CN(S(C)(=O)=O)CC2(C)C(=O)NC2CCCC2)cc1C` (stereo unspecified): the inhibition is -2.11%. With `N#C/C(=C/c1ccc(S(=O)(=O)c2ccc(Cl)cc2)cc1)c1nc2ccccc2[nH]1`, the inhibition was -16.9%. As for `Cc1c(C(C)NC(=O)c2csc(C(C)C)n2)cnn1-c1ccccn1` (stereo unspecified), the inhibition is 1.61%. Regarding `COc1cc(CN2CCOCC2)cc(OC)c1OC`, the inhibition is 5.88%. With `CC(=O)N1C(=O)C(=O)c2cc(Cl)ccc21`, the inhibition is -11.3%. The same measure for `Cc1ccc(C(C)C)c(OCCCn2ccnc2)c1`: 9.69%; for `Cc1nc2sc(C(c3ccccc3Cl)N3CCC4(CC3)OCCO4)c(O)n2n1` (stereo unspecified): 60% (active); for `Cn1cnnc1SCC(=O)N1CCN(c2ccccc2)CC1`: 1.28%. As to `Cc1ccc(C23CC4CC(CC(C(=O)NCC(=O)NN)(C4)C2)C3)cc1`, the inhibition was -4.06%. `O=S(=O)(NC1CCCC1)c1ccc(-c2ccc(S(=O)(=O)NC3CCCC3)cc2)cc1`: the inhibition was -2.79%. With `Oc1c(C(c2cccnc2)N2CCOCC2)ccc2cccnc12` (stereo unspecified) the figure was 73.7% (active); with `Cn1c(=O)oc2cc(S(=O)(=O)N3CCC(C(=O)NC(C)(C)C)CC3)ccc21`, 70.2% (active). With `CC(=O)c1cccc(-c2nc(C)cc(NCc3nc4ccccc4[nH]3)n2)c1` the figure was -6.7%. For the molecule `Nc1ccc(S(=O)(=O)O)c2cc(S(=O)(=O)O)cc(O)c12`, the inhibition was 63.3% (active). Regarding `Cc1c(Cl)cccc1NC(=S)NCC(c1cccnc1)N1CCOCC1` (stereo unspecified), the inhibition is 7.47%.

Regarding `Cc1ccccc1NC(=O)C(=O)N1CCCCC1`, the inhibition was -9.16%. Turning to `CCCCC(=O)NCc1ccc(F)cc1`, the inhibition is 56.8% (active). With `Cc1ccccc1CC1(C2CCN(C(=O)C(C)C)CC2)NC(=O)N(CCCN(C)C)C1=O` (stereo unspecified) the figure was 4.98%. With `O=C(OCCN1CCOCC1)C1(c2ccccc2)CCCCC1` the figure was 3.29% and -3.71%; with `COc1ccc(Cl)cc1-c1nc(SCC(=O)Nc2ccc([N+](=O)[O-])cc2C#N)n[nH]1`, 5.04%. For `Cc1cccnc1NC(=O)CSc1nnc(COc2ccc(C(C)C)cc2)n1C`, the inhibition was 53.7% (active). On to `O=c1nc(/C=C/c2cc(Cl)cc(Cl)c2OCc2ccccc2F)cc(C(F)(F)F)[nH]1`, for which the inhibition is -1.22%. The same measure for `CCN1CCN(Cc2c(O)ccc3c2O/C(=C\c2cc(OC)ccc2OC)C3=O)CC1`: -14.3%; for `COc1ccccc1C1CN(Cc2ccc(NC(C)=O)s2)Cc2ccccc2O1` (stereo unspecified): 1.08%.

Turning to `CC(=O)Nc1ccc(C(=O)N/N=C/c2cccc(C)n2)cc1`, the inhibition is 9.97%. Consider `CCC1CCc2c(sc3nc(SCC(=O)Nc4ccc(Br)cc4)n(-c4ccccc4)c(=O)c23)C1` (stereo unspecified), for which the inhibition was 10.8%.

Broadly, the inhibition is the drop in the measured response relative to a control, in per cent.

The values above are taken from PubChem BioAssay AID1259374 (The Scripps Research Institute Molecular Screening Center, 2018).
